Hits are enriched below; roughly 20% of the tested compounds scored in any of these assays.
Shiga toxin inh: blocks Shiga toxin action in Vero cells. Vero cells, Shiga toxin protein synthesis inhibition reporter. 290,000 tested, 9.2% active. AID 2315. inhibition, % at 38.7 µM; in the data active means inhibition mostly above about 28%, no sharp cut-off; inactive means mostly below about 43%; further: 0% is about no effect
Pf growth 96h: inhibits malaria parasite growth, 96 h. P. falciparum luciferase reporter growth, 96 h. Potency, µM (top dose mostly 28.7 µM), without a hit: at the highest dose activity change, negative = inhibition, usual class: inhibitors. 320,000 tested, 6.9% active. AID 504834; further: potency means the concentration at half of the fitted maximal effect; on the % scale 0 is the no-effect control and ±100 the full control effect
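P. falciparum expressing integrated firefly luciferase grown in erythrocytes (2% hematocrit, 0.05% parasitemia final) with compounds for 96 hours at 37 C, 5% CO2. Growth inhibition read as loss of luminescence after adding luciferase detection reagent.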
Pf growth 48h: P. falciparum growth inhibition at 48 hours (one generation); P. falciparum luciferase growth in erythrocytes, 48 h; Potency, µM (doses to about 28.7 µM), for inactives: at the top dose activity change, negative = inhibition, hits mostly inhibitors; 310,000 tested, 5.9% active; AID 504832; further: potency means the concentration at half of the fitted maximal effect; on the % scale 0 is the no-effect control and ±100 the full control effect
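Here the parasites carry a stable luciferase gene and grow inside erythrocytes in Albumax-based RPMI medium with compound for one erythrocytic cycle. Activity is scored as loss of luminescent signal.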
HCMV inh: inhibitors of human cytomegalovirus; HFF cells, HCMV-luciferase reporter, 72 h; active compounds read low; activity change, negative = inhibition, % at 57.5 µM; 410,000 tested, 4.5% active; in the data active means activity change below about -60%; inconclusive means no clear call, values can overlap the other calls; inactive means above about -39%; further: on the % scale 0 is the no-effect control and ±100 the full control effect
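Cell-based, HFFs, 1000 cells/well, 16 h 37C; cpds in DMSO + HCMV-luc, MOI 1 PFU/cell; 72 h 37C; OneGlo luminescence after 5 min RT; norm. to buffer vs Salinomycin 10uM.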
CHX counter-1: affects cycloheximide protein synthesis inhibition readout, counter-screen; cell reporter, cycloheximide protein synthesis inhibition counterscreen; max response, %; 300,000 tested, 12% active; AID 2314; in the data active means max response mostly above about 13%, no sharp cut-off; inactive means mostly below about 14%; further: read at 38.3 µM for the half of the compounds with a filed dose; 0% is about no effect
CHX counter-2: counter-screen for Shiga toxin inhibitors: cycloheximide protein synthesis block; shares compounds with Shiga toxin inh; Cycloheximide counterscreen, protein synthesis reporter, Shiga toxin assay; Potency, µM (highest dose often 38.3 µM), without a hit: top-dose activity (activation), usual class: activators; 510 tested, 3% active; calls by dose curve; further: potency means the concentration at half of the fitted maximal effect; 0% is about no effect
CLK4 ADP-Glo: confirmation of inhibitors of human CDC-like kinase 4. recombinant Clk4, RS peptide, ADP-Glo luminescence. Potency, µM (highest dose often 80 µM), for inactives: at the highest dose activity, negative = inhibition, most hits filed as inhibitors. 65 tested, 80% active. shares compounds with Pf growth 48h
Target sequence (Q9HAZ1 whole entry, looked up): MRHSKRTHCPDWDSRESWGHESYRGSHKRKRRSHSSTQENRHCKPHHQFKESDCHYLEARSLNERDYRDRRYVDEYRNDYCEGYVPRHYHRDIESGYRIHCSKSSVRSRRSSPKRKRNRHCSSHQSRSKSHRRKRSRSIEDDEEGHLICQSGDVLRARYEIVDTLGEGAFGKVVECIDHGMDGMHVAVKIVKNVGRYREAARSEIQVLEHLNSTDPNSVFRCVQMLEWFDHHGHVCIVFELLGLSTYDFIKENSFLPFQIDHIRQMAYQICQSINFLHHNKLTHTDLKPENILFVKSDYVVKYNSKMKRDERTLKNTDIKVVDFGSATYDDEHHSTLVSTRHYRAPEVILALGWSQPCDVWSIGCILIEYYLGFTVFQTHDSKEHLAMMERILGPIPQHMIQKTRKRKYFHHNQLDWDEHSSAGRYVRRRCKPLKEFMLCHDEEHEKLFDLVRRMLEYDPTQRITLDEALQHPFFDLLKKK
CLK4 cf ADP-FP: confirmation of human CDC-like kinase 4 (CLK4) inhibitors. shares compounds with Pf growth 48h. recombinant Clk4, ADP Transcreener FP, RS peptide. 65 tested, 70% active. Potency, µM (series often up to 80 µM), without a hit: at the top dose activity, negative = inhibition, usual class: inhibitors
The depositor's hits bear a star; ? = inconclusive; / = no result shown; + = active, no number. Unless noted, the call rests on the fitted dose curve; in most records, active means well fitted curve in the direction sought with a large enough effect; inconclusive means small, poorly fitted or top-dose-only effect, or another doubt; inactive means no such curve, though single readings can be large; an effect the other way counts as inactive or inconclusive.

SMILES	Shiga toxin inh	Pf growth 96h	Pf growth 48h	HCMV inh	CHX counter-1	CHX counter-2	others
C=CCOC(=O)C1=C(C)OC(N)=C(C(=O)OCC)C12C(=O)N(CC(N)=O)c1ccccc12 (stereo not drawn)	33.2*	13.1µM*	-0.9%	33.5	6.3	-1.8%
CCN(CCNC(=O)C1CCN(Cc2nc(-c3cccc(Cl)c3)oc2C)CC1)c1ccccc1	104.7*	?	?	83.7	10.4	-2.0%
Cc1cccc(-c2ccc3ncnc(NCc4cccnc4)c3c2)c1	/	?	9.28µM*	15.7	/	/	CLK4 ADP-Glo=6.31µM*;CLK4 cf ADP-FP=10µM*
O=C(CSCc1ccccc1)N1CCN(C(=O)c2ccco2)CC1	45.9*	/	6.1%	31.8	17.2	?
Cc1ccc(S(=O)(=O)Nc2c(NC3CCCCC3)c3ccccc3oc2=O)c(C)c1	9.0	?	-29.3%	/	-1.2	/
CCC(C(=O)Nc1cccc(C#N)c1)n1nc(-c2ccccc2)ccc1=O (stereo not drawn)	/	/	/	-28.4	/	/
Cc1cc(NC(=O)CSc2nc3ccsc3c(=O)n2Cc2ccccn2)n[nH]1	64.8*	?	7.5%	128.2	11.9	1.2%
CC1CCCN(CCSc2ccc(Cl)cc2)C1 (stereo not drawn)	30.3*	-20.0%	2.3%	47.6	-1.3	0.1%
COc1cc(OC)cc(C(=O)Nn2cnnc2)c1	-1.7	7.7%	5.1%	0.2	-2.9	/
Nc1ncc(S(=O)(=O)Nc2ccc(F)cc2F)cn1	/	/	/	38.2	/	/
COCCNC(=O)Cn1nc(-c2ccccc2C)ccc1=O	/	?	36.2%	55.2	-2.2	/
Clc1nssc1=Nc1ccc(Br)cc1	59.0*	-27.0%	16.8%	?	11.2	4.9%
O=c1c2ccccc2nc(CN2CCCCCC2)n1-c1ccc(F)cc1	-6.4	/	?	37.7	-1.6	/
CC1CC(C)CN(C(=O)C(NS(=O)(=O)c2ccc(Br)s2)c2ccccc2)C1 (stereo not drawn)	+	58.4%	?	-27.7	8.9	0.8%
O=C(COc1ccc2ccccc2c1)NCC1CCCO1 (stereo not drawn)	39.5*	-26.4%	43.6%	-14.8	-1.9	3.2%
Nc1c(S(=O)(=O)c2ccccc2)c2nc3ccccc3nc2n1/N=C/c1ccco1	-5.5	?	?	-31.8	-1.0	/
CCOC(=O)C1(CCc2ccccc2)CCN(C(=O)C2CCCO2)CC1 (stereo not drawn)	2.8	?	-4.8%	-28.9	12.8	/
CC(C)C(=O)SCCCCCCC(=O)Nc1nc(-c2ccccc2)cs1	15.7*	/	/	/	-0.8	1.1%
O=C(NCc1cccs1)C1CC(=O)N(Cc2ccccc2)C1 (stereo not drawn)	/	/	/	-5.0	/	/
Cc1cc(C)c2c(N)c(C(=O)Nc3ccccc3Cl)sc2n1	/	/	/	-6.2	/	/
COC(=O)[C@H](Cc1ccccc1)NC(=O)N1CCCCC1C (stereo partly drawn)	117.0*	50.9%	32.5%	0.4	10.2	0.7%
Cc1cc(C)c2c(n1)sc1c(=O)n(-c3ccccc3C(F)(F)F)nnc12	/	/	/	-4.1	/	/
COC(=O)c1ccc(-c2ncc(-c3cccc4ccccc34)o2)cc1	33.9*	73.5%	61.8%	186.8	1.7	10µM*
Cc1nnc(NC(=O)CSc2ccc(-c3ccc(Cl)cc3)nn2)s1	29.9*	23.5%	35.2%	-13.0	11.8	0.2%
Cc1cccc(CNc2ncnc3ccc(-c4ccoc4)cc23)c1	/	8.28µM*	14.7µM*	14.4	/	/	CLK4 ADP-Glo=0.251µM*;CLK4 cf ADP-FP=0.282µM*
SMILES	Shiga toxin inh	Pf growth 96h	Pf growth 48h	HCMV inh	CHX counter-1	CHX counter-2	others
Cc1nc(CN(C)C(=O)c2ccccc2OC2CCN(S(C)(=O)=O)CC2)cs1	-1.4	2.9%	-1.2%	-24.8	5.4	/
Cc1ccc(CSc2nnc(CCCCCNC(=O)OC(C)(C)C)o2)cc1	25.2*	-20.0%	?	-13.0	-2.6	-0.5%
Cc1nn(C(C)C(=O)NC2CCC(C)CC2)c(=O)c2nn(-c3ccccc3)c(C)c12 (stereo not drawn)	30.6*	15.7%	-2.3%	-30.5	-1.7	?
CCCCN(CCCC)C(=O)C1(P(=O)(c2ccccc2)c2ccccc2)CCC1	11.3	?	?	?	-1.8	/
COc1ccc(C/C(O)=C(\C#N)c2nc3ccccc3s2)cc1	34.5*	0.4%	3.1%	/	1.1	-2.7%
O=C(NC(=S)Nc1ccccc1)c1ccc(-c2ccccc2)cc1	18.6	0.5%	58.1%	45.8	16.4	/
CCc1ccccc1NC(=O)Cn1nnc(-c2cccs2)n1	48.5*	?	?	27.1	-3.6	0.2%
O=C(Nc1ccccc1C(=O)N1CCOCC1)c1ccco1	-8.1	?	-0.3%	50.9	0.9	/
c1cncc(CNc2ncnc3ccc(-c4ccoc4)cc23)c1	/	?	?	-82.5*	/	/	CLK4 ADP-Glo=0.562µM*;CLK4 cf ADP-FP=1µM*
Cn1c(NCCO)nc2c1c(=O)n(Cc1ccc(F)cc1)c(=O)n2C	13.9	11.8%	/	?	-2.5	/
CCNc1nnc(-c2ccccc2OC)s1	72.7*	?	23.0%	51.2	-1.4	3.5%
O=C(Nc1ccc(Cl)cc1)C1CCN(C(=O)c2cccs2)CC1	103.9*	6.3%	4.9%	-7.9	-3.5	-4.9%
O=C(c1ccc2c(c1)OCO2)N1CCC2(CC1)Oc1ccc(F)cc1C(=O)C21CC(c2ccc(Cl)cc2)=NO1 (stereo not drawn)	-5.2	-3.6%	-21.7%	0.0	-3.0	/
C=CCCN(Cc1ccc(OC)cc1)S(=O)(=O)c1ccccc1Br	27.1	/	/	/	-4.1	/
O=c1cc(-c2ccccc2)nc(SCc2nc(-c3ccc(C(F)(F)F)cc3)no2)[nH]1	/	/	/	13.0	/	/
O=C(O)C(=O)Cc1c[nH]c2ccccc12	17.9	-31.4%	?	-3.2	-0.3	/
Cc1cccc(C(=O)Nc2scc(CC(C)C)c2C(=O)O)c1	39.6*	-8.7%	7.3%	9.3	-4.4	1.3%
C=CCn1c(-c2ccc(OC)c(OC)c2)cs/c1=N\c1ccccn1	29.4*	2.0%	?	30.5	8.3	4.5%
COc1ccccc1OC(=O)c1cc(Cl)nc2ccccc12	-3.1	29.8%	13.9%	-6.0	-2.2	/
CC1CCN(C(=O)c2ccccc2NC(=O)c2nsc3ccccc23)CC1	/	/	/	0.0	/	/

Screening results deposited in PubChem BioAssay by National Center for Advancing Translational Sciences (NCATS).
